# In PubChem BioAssay (EPA / NIEHS):
# “And” between values parts separate entries of the source, which are not always exact repeats. Equal values may be shown once. Inconclusive results are not listed. The source holds several records for some structures; these can differ, active in one and inactive in another. The source made the active and inactive calls. Rule for the calls: active = hit-call score of the fitted dose curve at least 0.9, where 1 is the maximum; inconclusive = response in the unintended direction; inactive = score below 0.9.
# Tests used:
# [1] = ATG_M_06_XSP2: Attagene TRANS-FACTORIAL Multi-Species (XSP2) HepG2 Assay for M06 Transcription Factor (Internal Marker) (AID 2283811);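 note: hits are increases in signal above the DMSO baseline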
# Outline: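 Cells of the human liver line HepG2 carried transfected reporter transcription units and were treated for 24 h. Induced reporter transcripts were detected by fluorescence after RT-PCR and capillary electrophoresis, with activity fitted in the gain direction against DMSO.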
# [2] = tested on: turtle Estrogen Receptor (ERa), gene 101933533; assay: ATG_trERa_XSP2: Attagene TRANS-FACTORIAL Multi-Species (XSP2) HepG2 Assay for turtle Estrogen Receptor (ERa) (AID 2283812);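 note: actives raise reporter signal above DMSO so AC50 reflects agonist activity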
# Outline: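 Readout is reporter mRNA quantified by RT-PCR with capillary electrophoresis after 24 h compound exposure, increase relative to DMSO. Uses transiently transfected human HepG2 liver cells carrying a chimeric turtle ERa-Gal4 receptor driving GAL4-UAS reporters.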
# [3] = target: GAL4 Transcription Factor (Internal Marker), GAL4 (gene 855828) (UniProt P04386); assay: ATG_GAL4_XSP2: Attagene TRANS-FACTORIAL Multi-Species (XSP2) HepG2 Assay for GAL4 Transcription Factor (Internal Marker) (AID 2283814);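 note: GAL4 reporter mRNA background control in MRTU transfected cells not a receptor target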
# Chain of GAL4 Transcription Factor (Internal Marker), GAL4 (gene 855828) (P04386 whole entry, looked up, the tested form may be a part): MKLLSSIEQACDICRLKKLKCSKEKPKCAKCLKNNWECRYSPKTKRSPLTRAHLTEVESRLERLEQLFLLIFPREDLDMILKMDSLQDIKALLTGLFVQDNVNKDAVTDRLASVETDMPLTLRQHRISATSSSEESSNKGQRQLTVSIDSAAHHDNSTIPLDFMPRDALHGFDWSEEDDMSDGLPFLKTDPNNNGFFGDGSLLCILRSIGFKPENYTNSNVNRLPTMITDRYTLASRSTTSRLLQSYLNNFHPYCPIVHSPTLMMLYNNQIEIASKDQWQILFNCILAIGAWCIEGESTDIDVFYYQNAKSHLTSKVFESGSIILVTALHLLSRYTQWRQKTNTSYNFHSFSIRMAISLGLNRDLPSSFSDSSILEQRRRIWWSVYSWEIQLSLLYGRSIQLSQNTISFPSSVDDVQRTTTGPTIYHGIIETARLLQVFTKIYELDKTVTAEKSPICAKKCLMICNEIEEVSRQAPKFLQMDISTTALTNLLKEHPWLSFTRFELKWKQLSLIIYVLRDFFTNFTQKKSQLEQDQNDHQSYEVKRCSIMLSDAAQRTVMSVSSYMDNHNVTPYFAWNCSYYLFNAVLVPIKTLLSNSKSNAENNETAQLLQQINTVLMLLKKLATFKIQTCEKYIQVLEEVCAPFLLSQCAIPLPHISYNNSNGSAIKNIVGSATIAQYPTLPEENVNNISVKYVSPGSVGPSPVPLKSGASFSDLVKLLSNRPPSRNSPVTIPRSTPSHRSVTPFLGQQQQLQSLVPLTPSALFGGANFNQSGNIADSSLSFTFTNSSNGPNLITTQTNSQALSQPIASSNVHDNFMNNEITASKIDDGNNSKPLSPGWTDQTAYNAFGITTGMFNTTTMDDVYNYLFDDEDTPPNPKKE
# Outline: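 Background-control readout: gain-of-signal fitted against DMSO. After 24 h exposure of transfected HepG2 (MRTU, GAL4-UAS reporters; 3 nM 6-alpha-fluorotestosterone, 1.5 nM norgestrel present), transcripts quantified by RT-PCR and capillary electrophoresis fluorescence.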
# [4] = tested on: turtle Androgen Receptor (AR), gene 101947425; assay: ATG_trAR_XSP2: Attagene TRANS-FACTORIAL Multi-Species (XSP2) HepG2 Assay for turtle Androgen Receptor (AR) (AID 2283815)
# Outline: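 Reporter transcripts were quantified via RT-PCR and capillary electrophoresis and fitted upward against DMSO. Transiently transfected human HepG2 cells carrying NR-Gal4 chimeras were exposed 24 h, with 3 nM 6-alpha-fluorotestosterone plus 1.5 nM norgestrel added.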
# [5] = target: zebrafish Estrogen Receptor (ER1), esr1 (gene 259252) (UniProt P57717); assay: ATG_zfER1_XSP2: Attagene TRANS-FACTORIAL Multi-Species (XSP2) HepG2 Assay for zebrafish Estrogen Receptor (ER1) (AID 2283816)
# Chain of zebrafish Estrogen Receptor (ER1), esr1 (gene 259252) (P57717 whole entry, looked up, the tested form may be a part): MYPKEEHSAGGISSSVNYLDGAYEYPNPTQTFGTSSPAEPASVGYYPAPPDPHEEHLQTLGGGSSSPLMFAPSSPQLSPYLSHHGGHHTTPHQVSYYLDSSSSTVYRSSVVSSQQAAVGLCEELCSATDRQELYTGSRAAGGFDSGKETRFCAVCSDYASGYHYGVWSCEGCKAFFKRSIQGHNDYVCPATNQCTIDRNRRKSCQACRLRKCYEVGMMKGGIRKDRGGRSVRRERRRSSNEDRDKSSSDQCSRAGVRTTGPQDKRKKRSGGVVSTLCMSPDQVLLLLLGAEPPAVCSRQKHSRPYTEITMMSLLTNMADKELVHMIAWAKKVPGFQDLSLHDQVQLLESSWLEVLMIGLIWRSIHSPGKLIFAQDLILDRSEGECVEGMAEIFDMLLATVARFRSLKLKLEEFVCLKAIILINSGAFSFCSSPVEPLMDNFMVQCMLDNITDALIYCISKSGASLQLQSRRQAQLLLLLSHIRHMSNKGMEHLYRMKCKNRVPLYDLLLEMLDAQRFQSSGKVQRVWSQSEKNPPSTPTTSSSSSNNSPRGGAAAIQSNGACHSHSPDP
# Outline: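 After 24 h compound exposure, RNA from transfected HepG2 cells was reverse-transcribed and reporter transcripts resolved by capillary electrophoresis. The TRANS format reads exogenous zebrafish ER1-Gal4 chimera activity on GAL4-UAS elements; gain of signal against DMSO.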
# [6] = target: chicken Estrogen Receptor (ERa), ESR1 (gene 396099) (UniProt P06212); assay: ATG_chERa_XSP2: Attagene TRANS-FACTORIAL Multi-Species (XSP2) HepG2 Assay for chicken Estrogen Receptor (ERa) (AID 2283817);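 note: actives raise reporter signal above DMSO so AC50 reflects ER activation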
# Chain of chicken Estrogen Receptor (ERa), ESR1 (gene 396099) (P06212 whole entry, looked up, the tested form may be a part): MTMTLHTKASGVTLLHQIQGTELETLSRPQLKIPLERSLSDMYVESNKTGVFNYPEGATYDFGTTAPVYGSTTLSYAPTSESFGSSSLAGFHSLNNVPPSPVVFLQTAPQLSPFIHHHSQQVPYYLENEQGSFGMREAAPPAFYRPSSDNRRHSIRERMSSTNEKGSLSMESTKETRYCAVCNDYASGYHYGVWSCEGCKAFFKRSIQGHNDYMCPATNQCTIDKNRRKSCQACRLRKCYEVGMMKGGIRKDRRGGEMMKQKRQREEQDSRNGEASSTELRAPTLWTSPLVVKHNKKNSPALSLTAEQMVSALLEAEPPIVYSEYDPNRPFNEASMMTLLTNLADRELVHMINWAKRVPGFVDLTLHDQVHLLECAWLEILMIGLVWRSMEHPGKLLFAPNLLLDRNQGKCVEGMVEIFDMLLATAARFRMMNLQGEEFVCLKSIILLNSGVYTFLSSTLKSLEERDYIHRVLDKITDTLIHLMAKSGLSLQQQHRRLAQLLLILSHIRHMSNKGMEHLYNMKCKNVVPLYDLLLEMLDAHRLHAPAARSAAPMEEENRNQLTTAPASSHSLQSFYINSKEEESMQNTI
# Outline: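 Exogenous chicken ERa-Gal4 chimera activity was assessed in transfected human liver HepG2 cells after 24 h of treatment. Induced reporter mRNA was quantified fluorescently by capillary electrophoresis, with DMSO as baseline.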
# [7] = tested on: zebrafish Estrogen Receptor (ER2a), gene 317734; assay: ATG_zfER2a_XSP2: Attagene TRANS-FACTORIAL Multi-Species (XSP2) HepG2 Assay for zebrafish Estrogen Receptor (ER2a) (AID 2283818);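 note: hits raise reporter mRNA so AC50 reflects activation of zebrafish ER2a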
# Outline: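 Multiplexed trans-reporter readout: RT-PCR then capillary electrophoresis of reporter transcripts after 24 h compound treatment. Human HepG2 carries transfected zebrafish ER2a-Gal4 chimera; 3 nM 6-alpha-fluorotestosterone plus 1.5 nM norgestrel present. Induction scored against DMSO.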
# [8] = tested on: frog Estrogen Receptor (ER), gene 398734; assay: ATG_frER1_XSP2: Attagene TRANS-FACTORIAL Multi-Species (XSP2) HepG2 Assay for frog Estrogen Receptor (ER) (AID 2283821);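 note: hits raise reporter mRNA above DMSO baseline so potency means agonist or activator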
# Outline: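 Gain-of-signal mRNA reporter assay, HepG2 human liver cells, 24 h dosing; transcripts read by fluorescent RT-PCR fragment analysis, DMSO as negative control.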
# [9] = tested on: zebrafish Estrogen Receptor (ER2b), gene 317733; assay: ATG_zfER2b_XSP2: Attagene TRANS-FACTORIAL Multi-Species (XSP2) HepG2 Assay for zebrafish Estrogen Receptor (ER2b) (AID 2283823);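 note: fitted upward as reporter gain over DMSO so potency reflects activation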
# Outline: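 Cells used were HepG2, transiently transfected with chimeric nuclear receptor-Gal4 reporter units. After 24 h of chemical treatment, reporter transcripts were amplified by RT-PCR, labelled and sized by capillary electrophoresis, with induction analysed relative to DMSO.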
# [10] = tested on: zebrafish Androgen Receptor (AR), gene 100005148; assay: ATG_zfAR_XSP2: Attagene TRANS-FACTORIAL Multi-Species (XSP2) HepG2 Assay for zebrafish Androgen Receptor (AR) (AID 2283825);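 note: hits raise reporter mRNA above DMSO so AC50 reflects agonist-type gain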
# Outline: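 After 24 h compound exposure in medium with 3 nM 6-alpha-fluorotestosterone plus 1.5 nM norgestrel, HepG2 cells carrying zebrafish AR–GAL4 reporter constructs were assessed for reporter mRNA gain by RT-PCR and capillary electrophoresis.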
# [11] = tested on: frog Estrogen Receptor (ER2), gene 100174814; assay: ATG_frER2_XSP2: Attagene TRANS-FACTORIAL Multi-Species (XSP2) HepG2 Assay for frog Estrogen Receptor (ER2) (AID 2283828)
# Outline: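 Induction of reporter mRNA, baseline set by DMSO, is the endpoint. The panel was run in transfected HepG2 cells over 24 h, with 3 nM 6-alpha-fluorotestosterone and 1.5 nM norgestrel present to stimulate androgen receptor.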
# [12] = target: zebrafish Thyroid Hormone Receptor alpha (TRa), thraa (gene 30670) (UniProt Q98867); assay: ATG_zfTRa_XSP1: Attagene TRANS-FACTORIAL Multi-Species (XSP1) HepG2 Assay for zebrafish Thyroid Hormone Receptor alpha (TRa) (AID 2283807)
# Chain of zebrafish Thyroid Hormone Receptor alpha (TRa), thraa (gene 30670) (Q98867 whole entry, looked up, the tested form may be a part): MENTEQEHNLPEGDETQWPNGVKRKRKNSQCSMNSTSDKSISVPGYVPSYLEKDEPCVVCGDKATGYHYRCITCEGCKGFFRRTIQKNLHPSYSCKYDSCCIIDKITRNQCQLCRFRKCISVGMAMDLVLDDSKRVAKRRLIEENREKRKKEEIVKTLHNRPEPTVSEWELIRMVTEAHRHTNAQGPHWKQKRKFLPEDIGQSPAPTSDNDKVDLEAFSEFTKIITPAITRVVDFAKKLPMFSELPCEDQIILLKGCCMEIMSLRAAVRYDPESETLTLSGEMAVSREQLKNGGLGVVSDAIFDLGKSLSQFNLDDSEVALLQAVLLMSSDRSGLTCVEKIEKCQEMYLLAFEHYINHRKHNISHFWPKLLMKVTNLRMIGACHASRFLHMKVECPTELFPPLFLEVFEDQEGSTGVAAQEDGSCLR
# Outline: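 Reporter transcripts driven by a chimeric zebrafish TRa–Gal4 protein were measured by RT-PCR with fluorescent labelling and capillary electrophoresis. These came from transiently transfected HepG2 cells after 24 h chemical exposure, with 3 nM 6-alpha-fluorotestosterone added; baseline was DMSO.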
# [13] = tested on: chicken Androgen Receptor (AR), gene 422165; assay: ATG_chAR_XSP2: Attagene TRANS-FACTORIAL Multi-Species (XSP2) HepG2 Assay for chicken Androgen Receptor (AR) (AID 2283819);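 note: hits raise reporter mRNA above DMSO so potency is for activation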
# Outline: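 Readout is reporter mRNA induction via RT-PCR/capillary electrophoresis after 24 h chemical exposure, positive direction relative to DMSO. Transiently transfected HepG2 express chimeric chicken AR–GAL4; AR stimulated by 3 nM 6-alpha-fluorotestosterone and 1.5 nM norgestrel.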
# [14] = target: human Androgen Receptor (AR), AR (gene 367) (UniProt P10275); assay: ATG_hAR_XSP2: Attagene TRANS-FACTORIAL Multi-Species (XSP2) HepG2 Assay for human Androgen Receptor (AR) (AID 2283820)
# Chain of human Androgen Receptor (AR), AR (gene 367) (P10275 whole entry, looked up, the tested form may be a part): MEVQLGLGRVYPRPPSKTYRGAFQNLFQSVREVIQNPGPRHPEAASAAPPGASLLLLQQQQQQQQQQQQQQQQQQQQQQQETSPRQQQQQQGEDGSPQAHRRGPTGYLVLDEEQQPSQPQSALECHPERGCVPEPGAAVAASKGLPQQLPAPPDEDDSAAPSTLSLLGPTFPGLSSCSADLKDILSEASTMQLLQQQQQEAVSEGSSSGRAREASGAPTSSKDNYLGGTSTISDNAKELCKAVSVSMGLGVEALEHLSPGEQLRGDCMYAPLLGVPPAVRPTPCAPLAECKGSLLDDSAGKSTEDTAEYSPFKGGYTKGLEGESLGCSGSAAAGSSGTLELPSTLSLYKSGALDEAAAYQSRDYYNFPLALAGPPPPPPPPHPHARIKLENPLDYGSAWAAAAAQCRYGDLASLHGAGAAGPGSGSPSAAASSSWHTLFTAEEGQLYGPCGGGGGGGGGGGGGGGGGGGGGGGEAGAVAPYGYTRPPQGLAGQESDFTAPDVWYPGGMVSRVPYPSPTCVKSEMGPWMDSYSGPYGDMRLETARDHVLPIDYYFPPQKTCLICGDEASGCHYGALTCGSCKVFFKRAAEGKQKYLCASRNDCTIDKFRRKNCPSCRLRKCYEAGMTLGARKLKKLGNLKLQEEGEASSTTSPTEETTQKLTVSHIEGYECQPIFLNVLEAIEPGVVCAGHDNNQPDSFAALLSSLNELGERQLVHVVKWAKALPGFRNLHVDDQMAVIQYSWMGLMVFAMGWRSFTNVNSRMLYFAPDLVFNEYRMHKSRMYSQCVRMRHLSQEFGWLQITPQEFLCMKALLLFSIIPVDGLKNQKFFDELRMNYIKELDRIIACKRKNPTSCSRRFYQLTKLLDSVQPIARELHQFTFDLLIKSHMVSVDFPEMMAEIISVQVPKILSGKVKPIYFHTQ
# Outline: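 Reporter transcripts were measured by RT-PCR and capillary electrophoresis 24 h post-dosing, with gain of signal fitted against DMSO. Transiently transfected HepG2 cells expressed chimeric NR-Gal4 on GAL4-UAS reporters, with AR stimulated by 3 nM 6-alpha-fluorotestosterone and 1.5 nM norgestrel.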
# [15] = ATG_M_19_XSP2: Attagene TRANS-FACTORIAL Multi-Species (XSP2) HepG2 Assay for M32 Transcription Factor (Internal Marker) (AID 2283822)
# Outline: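 Internal background marker in a multi-species nuclear receptor TRANS panel: transfected HepG2 cells exposed 24 h, with 3 nM 6-alpha-fluorotestosterone and 1.5 nM norgestrel present. Readout is RT-PCR of reporter transcripts resolved by capillary electrophoresis, gain-of-signal versus DMSO.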
# [16] = tested on: frog Androgen Receptor (AR), gene 399456; assay: ATG_frAR_XSP2: Attagene TRANS-FACTORIAL Multi-Species (XSP2) HepG2 Assay for frog Androgen Receptor (AR) (AID 2283824);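 note: reporter mRNA from GAL4-UAS units driven by Xenopus AR-Gal4 chimera; actives raise reporter signal above DMSO so AC50 reflects agonist-like induction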
# Outline: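 Reporter transcript induction, read by RT-PCR with fluorescent capillary electrophoresis, in human liver HepG2 cells carrying an exogenous Xenopus AR-Gal4 fusion and GAL4-driven reporters; chemical exposure 24 hours, activity scored upward against DMSO controls.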
# [17] = target: human Thyroid hormone Receptor beta (TRb), THRB (gene 7068) (UniProt P10828); assay: ATG_hTRb_XSP1: Attagene TRANS-FACTORIAL Multi-Species (XSP1) HepG2 Assay for human Thyroid hormone Receptor beta (TRb) (AID 2283808)
# Chain of human Thyroid hormone Receptor beta (TRb), THRB (gene 7068) (P10828 whole entry, looked up, the tested form may be a part): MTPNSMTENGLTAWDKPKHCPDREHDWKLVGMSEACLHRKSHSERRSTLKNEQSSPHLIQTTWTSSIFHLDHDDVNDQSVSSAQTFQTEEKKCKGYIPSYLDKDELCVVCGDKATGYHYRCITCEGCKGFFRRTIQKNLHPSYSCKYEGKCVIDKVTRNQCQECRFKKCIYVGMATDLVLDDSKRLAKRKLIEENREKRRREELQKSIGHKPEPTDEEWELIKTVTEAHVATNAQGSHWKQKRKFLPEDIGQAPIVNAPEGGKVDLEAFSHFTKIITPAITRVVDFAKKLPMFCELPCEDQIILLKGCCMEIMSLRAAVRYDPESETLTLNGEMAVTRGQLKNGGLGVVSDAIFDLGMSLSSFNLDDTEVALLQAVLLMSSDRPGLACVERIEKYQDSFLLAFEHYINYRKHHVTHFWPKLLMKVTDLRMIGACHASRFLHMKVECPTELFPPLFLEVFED
# Outline: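 Readout is reporter mRNA induction measured by RT-PCR, fluorescent labelling and capillary electrophoresis, fitted upward relative to DMSO. Transiently transfected human HepG2 cells expressing NR-Gal4 chimeras were dosed for 24 h, medium containing 3 nM 6-alpha-fluorotestosterone.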
# [18] = ATG_XTT_Cytotoxicity_XSP1: Cytotoxicity Assessment in the Attagene TRANS-FACTORIAL Multi-Species (XSP1) HepG2 Assay (AID 2283810)
# Outline: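 XTT viability readout taken at 24 hours post-dosing in HepG2 liver cells co-treated with 3 nM 6-alpha-fluorotestosterone. Signal loss relative to DMSO controls reflects cytotoxicity.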
# [19] = target: Estrogen receptor beta (Homo sapiens) (UniProt Q92731); assay: ATG_hERb_XSP2: Attagene TRANS-FACTORIAL Multi-Species (XSP2) HepG2 Assay for human Estrogen Receptor (ERb) (AID 2283813);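 note: actives raise reporter mRNA above DMSO so AC50 reflects agonist induction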
# Chain of Estrogen receptor beta (Homo sapiens) (Q92731 whole entry, looked up, the tested form may be a part): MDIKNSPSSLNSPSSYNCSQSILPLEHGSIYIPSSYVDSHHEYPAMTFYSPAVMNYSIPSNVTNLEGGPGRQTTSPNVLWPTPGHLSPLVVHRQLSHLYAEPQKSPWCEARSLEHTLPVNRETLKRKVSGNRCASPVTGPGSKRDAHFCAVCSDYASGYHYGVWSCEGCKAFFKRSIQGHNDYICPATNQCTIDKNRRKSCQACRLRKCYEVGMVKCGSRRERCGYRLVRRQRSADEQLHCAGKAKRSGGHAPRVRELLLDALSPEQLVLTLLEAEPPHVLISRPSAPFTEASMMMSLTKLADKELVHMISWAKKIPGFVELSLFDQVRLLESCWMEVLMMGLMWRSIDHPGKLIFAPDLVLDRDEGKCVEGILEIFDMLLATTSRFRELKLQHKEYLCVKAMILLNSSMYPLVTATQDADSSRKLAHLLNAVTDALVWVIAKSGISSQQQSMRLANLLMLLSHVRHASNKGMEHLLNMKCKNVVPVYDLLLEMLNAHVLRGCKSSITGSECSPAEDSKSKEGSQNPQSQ
# Outline: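 Transient TRANS reporter system in HepG2: after 24 h of chemical, RNA is reverse-transcribed, reporter cDNA amplified, FAM-labelled and sized by capillary electrophoresis. Induction of the human ERb-Gal4 reporter is measured relative to DMSO.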
# [20] = target: zebrafish Thyroid Hormone Receptor beta (TRb), thrb (gene 30607) (UniProt Q9PVE4); assay: ATG_zfTRb_XSP1: Attagene TRANS-FACTORIAL Multi-Species (XSP1) HepG2 Assay for zebrafish Thyroid Hormone Receptor beta (TRb) (AID 2283809)
# Chain of zebrafish Thyroid Hormone Receptor beta (TRb), thrb (gene 30607) (Q9PVE4 whole entry, looked up, the tested form may be a part): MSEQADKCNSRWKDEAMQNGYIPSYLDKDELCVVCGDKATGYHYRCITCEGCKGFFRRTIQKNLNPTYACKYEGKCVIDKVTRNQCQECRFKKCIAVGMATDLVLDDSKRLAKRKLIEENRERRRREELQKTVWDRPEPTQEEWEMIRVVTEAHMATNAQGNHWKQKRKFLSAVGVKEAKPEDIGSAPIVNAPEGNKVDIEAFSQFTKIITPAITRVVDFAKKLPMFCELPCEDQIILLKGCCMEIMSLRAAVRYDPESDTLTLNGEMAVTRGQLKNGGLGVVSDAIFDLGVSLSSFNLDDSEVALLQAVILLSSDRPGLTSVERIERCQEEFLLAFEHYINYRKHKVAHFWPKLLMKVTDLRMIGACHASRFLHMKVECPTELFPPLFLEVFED
# Outline: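 HepG2 cells transiently transfected with multiplexed GAL4-UAS reporter units expressing chimeric zebrafish TRb–Gal4. Dosed 24 h with 3 nM 6-alpha-fluorotestosterone present; reporter mRNA measured by RT-PCR, HpaI digestion and capillary electrophoresis; gain of signal versus DMSO.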
smiles,measurement,setting,value
N[C@@H](Cc1cc(I)c(Oc2ccc(O)c(I)c2)c(I)c1)C(=O)O,outcome,[1],inactive
same,AC50,[2],359 nM (active) and 3.85 µM (active)
same,outcome,[3],inactive
same,outcome,[4],inactive
same,AC50,[5],5.09 µM (active)
same,outcome,[5],inactive
same,AC50,[6],4.3 µM (active)
same,outcome,[6],inactive
same,AC50,[7],3.71 µM (active)
same,outcome,[7],inactive
same,AC50,[8],3.68 µM (active)
same,outcome,[8],inactive
same,AC50,[9],4.9 µM (active)
same,outcome,[9],inactive
same,outcome,[10],inactive
same,AC50,[11],4.9 µM (active)
same,outcome,[11],inactive
CC1(C)C(C=C(Cl)Cl)C1C(=O)OCc1cccc(Oc2ccccc2)c1 (stereo not given),outcome,[12],inactive
same,AC50,[2],42.3 µM (active)
same,outcome,[3],inactive
same,outcome,[4],inactive
same,AC50,[6],4.5 µM (active)
same,AC50,[7],18.6 µM (active)
same,outcome,[13],inactive
same,outcome,[14],inactive
same,outcome,[8],inactive
same,outcome,[15],inactive
same,AC50,[9],100 µM (active)
same,outcome,[16],inactive
same,AC50,[11],34.8 µM (active)
C=CCOC(Cn1ccnc1)c1ccc(Cl)cc1Cl (stereo not given),outcome,[12],inactive
same,outcome,[17],inactive
same,outcome,[18],inactive
same,outcome,[1],inactive
same,outcome,[2],inactive
same,outcome,[19],inactive
same,outcome,[3],inactive
same,outcome,[5],inactive
same,outcome,[6],inactive
same,outcome,[7],inactive
same,outcome,[8],inactive
same,outcome,[9],inactive
same,outcome,[11],inactive
CN(C)C(=O)Nc1ccc(Cl)c(Cl)c1,outcome,[1],inactive
same,AC50,[2],25.1 µM (active) and 18 µM (active)
same,outcome,[5],inactive
same,AC50,[6],32.9 µM (active) and 10.6 µM (active)
same,AC50,[7],24.9 µM (active)
same,outcome,[7],inactive
same,AC50,[8],19.6 µM (active)
same,outcome,[8],inactive
same,AC50,[9],130 µM (active) and 65.2 µM (active)
same,AC50,[11],33.8 µM (active)
same,outcome,[11],inactive
CC(=O)S[C@@H]1CC2=CC(=O)CC[C@]2(C)[C@H]2CC[C@@]3(C)[C@@H](CC[C@@]34CCC(=O)O4)[C@H]12,outcome,[12],inactive
same,outcome,[17],inactive
same,outcome,[20],inactive
same,outcome,[1],inactive
same,outcome,[2],inactive
same,outcome,[19],inactive
same,outcome,[3],inactive
same,outcome,[5],inactive
same,outcome,[6],inactive
same,outcome,[7],inactive
same,outcome,[8],inactive
same,outcome,[15],inactive
same,AC50,[9],74 µM (active)
same,outcome,[11],inactive
CC(C)CCCCCCc1ccc(O)cc1,outcome,[20],inactive
same,outcome,[1],inactive
same,AC50,[2],0.989 µM (active)
same,outcome,[19],inactive
same,AC50,[5],5.75 µM (active)
same,AC50,[6],0.829 µM (active)
same,outcome,[7],inactive
same,AC50,[8],0.75 µM (active)
same,AC50,[9],1.44 µM (active)
same,AC50,[11],1.19 µM (active)
CCCCC(CC)COC(=O)c1ccccc1C(=O)O (stereo not given),outcome,[12],inactive
same,outcome,[20],inactive
same,outcome,[1],inactive
same,AC50,[2],27.1 µM (active)
same,outcome,[19],inactive
same,AC50,[6],27.2 µM (active)
same,outcome,[7],inactive
same,outcome,[13],inactive
same,AC50,[8],4.22 µM (active)
same,AC50,[9],48.9 µM (active)
same,outcome,[10],inactive
same,AC50,[11],33.2 µM (active)
